Growth data for 40 compounds are collected here from PubChem BioAssay (NCI).

The panel holds about 83,000 compounds, 20% with a hit somewhere; the sample as a whole holds those more often.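 Activity criterion: percent growth below 10, measured after cells in 96-well plates were exposed to a single compound concentration for 48 hours.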 Values without a mark were called inactive. Activity calls are given as the source filed them.

The experiment relates to SR leukemia. Put plainly: NCI-60 one-dose screen, 48 h (100 = growth as untreated, 0 = no growth, -100 = all killed). As to conditions: 10 µM unless noted. The protocol: Growth inhibition of the SR human tumor cell line is measured as a screen for anti-cancer activity. Cells are grown in 96 well plates and exposed to the test compound for 48 hours. Compounds are tested at a single concentration, which is 10^-5 M for most compounds. The reported endpoint is percent growth (GI% or GIPRCNT), where numbers from 0 - 100% represent growth inhibition, and numbers from -100% - 0 represent cell death. For example, a value of 40 represents 60% growth inhibition. A value of 0 means no net growth occurred over the course of the experiment. A value of -40 indicates 40% of cells at the beginning of the experiment died by the end of the experiment. A value of -100 means all cells are dead at the end of the experiment.
NCI-60 Human Tumor Cell Lines Screen was performed using the standard one-dose NCI protocol, which is described in more detail at https://dtp.cancer.gov/discovery_development/nci-60/default.htm.
Compounds with GIPRCNT values below 10 were considered active. Activity score was based on GIPRCNT using the following formula: […]
Score is 0 for GIPRCNT values of 100 or above, 50 for GIPRCNT values of 0, and 100 for GIPRCNT values of -100.
Consider `Cc1cc(N2CCOCC2)nc(N(CCNc2ccnc3cc(Cl)ccc23)Cc2ccco2)n1`, for which the growth was -22.6% (active).
Turning to `COc1cc2ncnc(Oc3ccc(NC(=O)Nc4ccc(CN5CCOCC5)c(C(F)(F)F)c4)c4ccccc34)c2cc1OC`, the growth is 17.1%.
Next, `c1ccc(CNCCN(CCNCc2ccccn2)Cc2ccc3ccccc3c2)nc1`: 2.45% (active).
The same measure for `CCOc1ccc(NC2=C(Cl)C(=O)c3ccccc3C2=O)cc1`: -6.21% (active); for `C=C1C(=O)O[C@H]2[C@H]1CC/C(COC(=O)c1ccc3ccccc3c1)=C\CC[C@@]1(C)O[C@@H]21`: -19.4% (active).
Next, `CCCCCCCCN(CCCCCCCC)CC(O)c1cc(-c2ccccc2)nc2ccc(OC)cc12` (stereo not given): 5.05% (active); `CCOc1ccccc1C(=O)N1CCN(c2cc(Cl)cc(Cl)c2)CC1`: 6.79% (active); `Cc1c(F)cccc1NC(=O)c1sc2nc3c(cc2c1N)CCCCC3`: 16.8%.
As to `O=C(c1cc(-c2ccc(Cl)cc2)nc2ccccc12)N1N=C(c2ccccc2)CC1c1cc(-c2ccccc2)nn1-c1ccccc1` (stereo not given), the growth was 73.4%.
The same measure for `CC(C(=O)O)N1C(N)=NNC1c1ccccc1O` (stereo not given): 72.2%.
`O=c1c2ccccc2[nH]n1Cc1ccc2c(c1)OCO2`: the growth was 115%.
Next, `COc1ccc(-c2ccc(NC(=O)Nc3ccc(Cl)c(C(F)(F)F)c3)c(C)n2)cc1`: 35.7%.
The same measure for `COc1cc(NC(C)CCCN2C(=O)c3ccccc3C2=O)c2ncccc2c1OC` (stereo not given): 35.4%; for `C=C1C(=O)O[C@H]2[C@H]1CC/C(COC(=O)c1ccc(C#N)cc1)=C\CC[C@@]1(C)O[C@@H]21`: -10% (active); for `C=C1C(=O)O[C@H]2[C@H]1CC/C(C(=O)Nc1ccc(OC)c(C(N)=O)c1O)=C\CC[C@@]1(C)O[C@@H]21`: 22.3%.
The same measure for `O=C(C[n+]1ccccc1Cl)c1ccc2c(c1)CCCC2`: 59.8%; for `CCc1cccc(-c2ccccc2)c1`: 52.4%; for `CCN(CC)CC(=O)Nc1c(C)cccc1C`: 98.3%.
As for `CN(C)c1ccc2cc(-c3nc4ccccc4s3)c(N)nc2c1`, the growth was 20.9%.
Next, `CO[C@H]1/C=C/C=C/C=C/C[C@H](OC(=O)[C@@H](C)NC(=O)C2CCCCC2)[C@H](C)[C@@H](O)/C(C)=C\CCC2=CC(=O)C=C(NC(=O)C1)C2=O`: 3.26% (active).
The same measure for `O=[N+]([O-])c1ccc(NS(=O)(=O)c2ccccc2)c2ccccc12`: 51.6%.
Next, `CC(=O)Cc1cccnc1`: 104%.
In the case of `O=C(Nc1ccc(-n2cc(-c3ccncc3)c(-c3ccc(O)c(Cl)c3)n2)cc1)c1ccc(Cl)c(C(F)(F)F)c1`, the growth was 8.48% (active).
Next, `COc1ccc(-c2nnc(SCC(=O)Nc3ccc(C(=O)/C=C/c4ccc(OC)c(OC)c4)cc3)o2)cc1`: 60.1%.
Next, `CCC(CC(C)C)Nc1ccc(NC(CC)CC(C)C)cc1` (stereo not given): 48.9%; `COc1cc2ncn3c(=O)c4c5c(sc4nc3c2cc1OC)CCCCC5`: 97.9%.
Next, `C=CC(C)(O)CCC1C(=C)CCC2C(C)(C)CCCC12C` (stereo not given): 90.2%.
For `Cc1[nH]n(C(=O)c2ccncc2)c(=O)c1N=Nc1ccc(S(=O)(=O)Nc2ccncn2)cc1`, the growth was 78.1%.
Next, `O=C(Nc1ccc(F)cc1)Nc1ccc(Cl)c([N+](=O)[O-])c1`: 31.8%.
The same measure for `CCOC(=O)n1cnc2c(Cl)ncnc21`: 110%; for `CNC(=O)NN`: 104%; for `CCNC(=O)Oc1ccc(/C(=C(/CC)Cc2ccccc2)c2ccc(OCCN3CCOCC3)cc2)cc1`: 29.2%.
The same measure for `Nc1nccc2c1ccn2-c1ccc(NC(=O)c2ccc(N3CCOCC3)c(C(F)(F)F)c2)cc1`: 14.9%.
In the case of `CCOC(=O)C(C)(CSSCC(C)(NC(=O)c1ccc2ccccc2c1)C(=O)OCC)NC(=O)c1ccc2ccccc2c1` (stereo not given), the growth was 61.2%.
Next, `Nc1nccc2c1ccn2-c1ccc(NC(=O)Nc2cccc(C(F)(F)F)c2)cc1`: 91.5%; `CCCCCCCCCCCC(=O)OCCNC(=O)C[n+]1ccccc1`: 104%; `CC(C)CNCC(=O)Nc1ccc(Cc2ccc(NC(=O)CNCC(C)C)cc2)cc1`: 6.24% (active).
Next, `O=C(Nc1ccc(-n2cc(-c3ccncc3)c(-c3ccc(O)c(Cl)c3)n2)cc1)Nc1cc(C(F)(F)F)cc(C(F)(F)F)c1`: 69.7%.
The same measure for `COC(=O)Nc1nc2ccc(Sc3ccccc3)cc2[nH]1`: 14.5%; for `O=C(NCCNc1nccc(-c2c(-c3cccc(O)c3)nc3sccn23)n1)Nc1cccc(C(F)(F)F)c1`: 59.2%.
